The record followed here is PubChem BioAssay AID770 (SRMLSC, 2007).

This test can be described thus: HT29 colon tumor cell growth inhibition, primary screen, imaging, high content imaging, 24 h, CellTiter-Glo (AID 770).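 On condensed nuclei: share of cells whose nuclear area falls below control median minus 1.5 SD.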 The note with it: HT29 cell number by imaging, at 10 µM, stronger effect = higher value; for condensed nuclei: measured here: percent cells with condensed nuclei. In general terms: In ATP-based viability assays light output follows the ATP content of the culture.

[1] abbreviates: measured here: ATP CellTiter-Glo viability.

Fewer than 10 of roughly 3,300 compounds were called active.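 How the source made its calls: active means growth inhibition above 90% in viable cell count at a single dose; inactive means growth inhibition below 90%.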 A selection follows.

As to `CN1CC(=O)Nc2ccc(F)cc2C1=O`, the growth inhibition was 2.67% (inactive) and the condensed nuclei came to 13.9%. For the same compound, the growth inhibition under setting [1] stood at -9.28%.

Take `CCOC(=O)c1cc(CC)sc1NC(=O)C1CC1`: the growth inhibition was -8.79% (inactive) and the condensed nuclei stood at 2.27%. Also, the growth inhibition under setting [1] amounted to -9.23%.

`CC1(C)Cc2c(c(N3CCOCC3)nc3sc(C#N)c(N)c23)CS1`: the growth inhibition is 16.1% (inactive) and the condensed nuclei was 14%. Further, the growth inhibition under setting [1] is 12.8%.

As to `Cc1ccc(C(=O)C2=C(O)C(=O)N(CCN3CCOCC3)C2c2ccccn2)o1` (stereo unspecified), the growth inhibition was 20.8% (inactive) and the condensed nuclei was 4.96%. For the same compound, the growth inhibition under setting [1] was 0.76%.

`Cn1c(NCC(O)c2ccccc2)nc2c1c(=O)n(Cc1ccc(Cl)c(Cl)c1)c(=O)n2C` (stereo unspecified): the growth inhibition is 46.1% (inactive) and the condensed nuclei was found to be 1.95%. The growth inhibition under setting [1] was 22.7%.

For the compound `CN(C)CCCN1c2ccccc2Sc2ccc(C(F)(F)F)cc21`, the growth inhibition was 62.5% (inactive) and the condensed nuclei stood at 4.92%. Moreover, the growth inhibition under setting [1] worked out at 40.5%.

Take `CCOC(=O)COc1ccc(Oc2nc(C)cc(OC)n2)nn1`: the growth inhibition is -1.19% (inactive) and the condensed nuclei was determined as 5.21%. In addition, under setting [1], the growth inhibition is 1.86%.

On to `CCOc1ccc2c(C)nc(NC3=NC(C)(C)C=C(C)N3)nc2c1`, for which the growth inhibition is 18.5% (inactive) and the condensed nuclei was 3.47%. In addition, the growth inhibition under setting [1] is 16.6%.

For the compound `CN1C(=O)c2ccc(N(C)C)cc2C1=O`, the growth inhibition was -24.1% (inactive) and the condensed nuclei came out at 1.05%. Under setting [1], the growth inhibition is -7.32%.

Consider `COc1ccc(CNC(=O)[C@H](C)NC(=O)C2CCN(S(=O)(=O)c3ccc(C)cc3)CC2)cc1`, for which the growth inhibition was -1% (inactive) and the condensed nuclei turned out to be 4.4%. Further, under setting [1], the growth inhibition was determined as -14.3%.

On to `Cn1c(O)c(C=Nc2ccc(Cc3ccncc3)cc2)c(=O)n(C)c1=O`, for which the growth inhibition is 13.2% (inactive) and the condensed nuclei worked out at 1.24%. The growth inhibition under setting [1] is -6.92%.

Turning to `CCN(CC)CCNc1nc2c(c(=O)[nH]c(=O)n2C)n1CCOc1ccccc1`, the growth inhibition is -28.8% (inactive) and the condensed nuclei was found to be 2.26%. For the same compound, the growth inhibition under setting [1] was -0.48%.

Regarding `Cc1cc(=O)oc(C)c1C(=O)Nc1cccc2nonc12`, the growth inhibition is 38% (inactive) and the condensed nuclei came to 3.32%. Besides, under setting [1], the growth inhibition is 7.72%.

On to `O=C(O)CCc1cc(I)c(Oc2ccc(O)c(I)c2)c(I)c1`, for which the growth inhibition is 4.78% (inactive) and the condensed nuclei worked out at 4.44%. Under setting [1], the growth inhibition was found to be 3.12%.

In the case of `N#Cc1c(NCCN)nc(NCc2ccccc2)c2c1CCN(Cc1ccccc1)C2`, the growth inhibition was 48.7% (inactive) and the condensed nuclei is 7.1%. Further, the growth inhibition under setting [1] is 41.2%.

Take `Cc1cccn2c(=O)c3cc(C(N)=S)c(=N)n(CCCOC(C)C)c3nc12`: the growth inhibition is -47.5% (inactive) and the condensed nuclei was found to be 3.48%. The growth inhibition under setting [1] is -18.1%.

On to `Cc1nc(Nc2ncc3c(n2)CCCC3=O)nc2ccccc12`, for which the growth inhibition was -21.1% (inactive) and the condensed nuclei came to 3.04%. Moreover, the growth inhibition under setting [1] was -26.2%.

As to `COc1ccc(-n2ccc(=O)c3c2CCCC3=O)cc1`, the growth inhibition was -18.6% (inactive) and the condensed nuclei was 3.07%. The growth inhibition under setting [1] is 1.93%.

Consider `O=C(c1cccc2ccccc12)N1CCC(N2CCN(c3ccccc3)CC2)CC1`, for which the growth inhibition is -27.1% (inactive) and the condensed nuclei is 3.56%. Also, the growth inhibition under setting [1] was -18.2%.

Take `C/C(=N\O)C(=O)NCCCNCCCN(C)C`: the growth inhibition was 28.6% (inactive) and the condensed nuclei is 4.53%. Besides, the growth inhibition under setting [1] was 10.3%.

For the compound `Nc1nnnn1CC(=O)OCc1cccc(Br)c1`, the growth inhibition is -17.1% (inactive) and the condensed nuclei was 1.92%. The growth inhibition under setting [1] is -5.1%.

With `Cc1cc(C)n(-c2ncnc3sc(C)c(C)c23)n1`, the growth inhibition was -10.3% (inactive) and the condensed nuclei worked out at 1.35%. Also, the growth inhibition under setting [1] is 2.85%.

For `Cc1nc2c(c(=O)n1CC1CCCO1)c1nc3ccccc3nc1n2CC(C)C` (stereo unspecified), the growth inhibition was 47.8% (inactive) and the condensed nuclei was found to be 7.73%. In addition, the growth inhibition under setting [1] was 4.29%.

Consider `OCCN1CCN(CCCN2c3ccccc3Sc3ccc(Cl)cc32)CC1`, for which the growth inhibition was 95.8% (active) and the condensed nuclei was determined as 11.7%. For the same compound, the growth inhibition under setting [1] was 77.7%.

`COc1ccc(OC)c(NC(=O)CSc2nnc(-c3ccco3)n2-c2ccc(C(=O)O)cc2)c1`: the growth inhibition is 5.68% (inactive) and the condensed nuclei turned out to be 4.63%. Besides, the growth inhibition under setting [1] came to -8.2%.

`CN1CCN(CCCN2c3ccccc3Sc3ccc(C(F)(F)F)cc32)CC1`: the growth inhibition was 95.6% (active) and the condensed nuclei turned out to be 15.7%. Moreover, the growth inhibition under setting [1] turned out to be 87.9%.

`O=S(=O)(/C=C/c1ccccc1)Nc1ccc2c(c1)OCO2`: the growth inhibition is -3.8% (inactive) and the condensed nuclei turned out to be 3.87%. The growth inhibition under setting [1] was found to be -13.4%.

For the compound `CN1CCN(CCCN2c3ccccc3Sc3ccc(Cl)cc32)CC1`, the growth inhibition was -25.4% (inactive) and the condensed nuclei is 2.59%. In addition, under setting [1], the growth inhibition was -28.5%.

With `Cc1cc(OCC(=O)Nc2ccc3oc(-c4ccncc4)nc3c2)ccc1Cl`, the growth inhibition is -2.56% (inactive) and the condensed nuclei is 2.42%. For the same compound, under setting [1], the growth inhibition was -0.21%.

For `Nc1ccc2oc(-c3ccccc3Cl)nc2c1`, the growth inhibition was 26.7% (inactive) and the condensed nuclei was found to be 11.4%. Besides, under setting [1], the growth inhibition is 5.57%.

In the case of `N#CC1=C(SCC(=O)c2ccccc2)NC2=C(C(=O)CCC2)C1c1ccco1` (stereo unspecified), the growth inhibition was 77% (inactive) and the condensed nuclei amounted to 20.4%. Also, under setting [1], the growth inhibition is 12.5%.

Turning to `N#CC(C(=O)NC1CC1)c1nc2ccccc2nc1N1CCN(C/C=C/c2ccccc2)CC1` (stereo unspecified), the growth inhibition is -33.2% (inactive) and the condensed nuclei stood at 1.95%. For the same compound, under setting [1], the growth inhibition is -7.38%.

For the compound `Cc1[nH]c(=O)[nH]c(=O)c1S(=O)(=O)N1CCCC1`, the growth inhibition is 7.67% (inactive) and the condensed nuclei came to 3.07%. The growth inhibition under setting [1] is -13.2%.

`CCOC(=O)c1ccc(-n2c(=O)[nH]c3ccccc3c2=O)cc1`: the growth inhibition was -28.4% (inactive) and the condensed nuclei is 4.94%. For the same compound, the growth inhibition under setting [1] is -4.1%.

Turning to `COc1cc(-c2cc(C(F)(F)F)n3ncc(C(=O)O)c3n2)cc(OC)c1OC`, the growth inhibition was -25.6% (inactive) and the condensed nuclei is 2.49%. Also, under setting [1], the growth inhibition is -14.3%.

Consider `Cn1ncc2nc[nH]c(=O)c21`, for which the growth inhibition was 27.4% (inactive) and the condensed nuclei stood at 2.08%. Further, the growth inhibition under setting [1] is 0.04%.

Consider `Cc1ccc(S(=O)(=O)NC(=O)Nc2ncc3c(n2)CC(c2ccco2)CC3=O)cc1` (stereo unspecified), for which the growth inhibition is -27% (inactive) and the condensed nuclei is 2.73%. The growth inhibition under setting [1] is 0.34%.
